Experimental data from PubChem BioAssay AID720518 (National Center for Advancing Translational Sciences (NCATS), 2013).
Records with an inconclusive call do not appear. A number with no mark means an inactive call. Calls follow the shape of the full dose curve.

experiment: qHTS for Inhibitors of Cell Surface uPA Generation: Wild-type Protective Antigen (WT-PrAg) Counterscreen for Cherry-picked Compounds; settings: cells, WT protective antigen toxicity counterscreen; series mostly up to 115 µM; activity (protection): at the top concentration; also: 0% is about no effect

SMILES	activity (protection) [%]
CCCS(=O)(=O)c1ccc(COC(=O)Cc2ccc([N+](=O)[O-])cc2)cc1	-0.882
Cc1ccc(-c2cc(C(=O)NCC3CCCO3)no2)cc1 (stereo not given)	-2.27
O=C(CCCC(=O)N1CCN(c2ccccc2F)CC1)c1ccccc1	0.0653
Cc1ccccc1S(=O)Cc1ccc(C(=O)N2CCN(C(=O)c3ccco3)CC2)o1 (stereo not given)	-0.657
C[C@@H](C(=O)Nc1ccc2ccccc2c1)[C@@H]1C[C@@]1(C)[C@@H](NC(=O)c1cccnc1)c1ccccc1	-2.34
Cc1oc2c(Cl)c(Cl)c(O)c(CN(C)C)c2c1C(=O)c1ccc(Cl)cc1	2.01
CN(C)S(=O)(=O)c1ccc(NC(=O)COC(=O)CC2CC3CCC2C3)cc1 (stereo not given)	0.767
CCC(NC(=S)NCc1ccc(F)cc1)c1ccccc1 (stereo not given)	0.549
COc1ccc(C2=Nc3ccccc3C2(O)CCN2C(=O)c3ccccc3C2=O)cc1 (stereo not given)	-1.2
CC(C)OC(=O)c1ccc(N2CCN(c3ccccc3F)CC2)nc1	-1.86
CCC1(C)NC(=O)N(CC(=O)Nc2sc3c(c2C(N)=O)CCC3)C1=O (stereo not given)	6.41
C[N+]1(CC(O)c2ccccc2)CCCCCC1 (stereo not given)	0.142
O=c1[nH]c2c(s1)C(c1ccc(O)cc1)C1C3CCC(C3)C1S2 (stereo not given)	4.5
CN(CC(=O)N(C)CC(=O)Nc1c(Cl)cccc1Cl)Cc1ccccc1F	1.34
Cc1nc2nc(C)c(NS(=O)(=O)c3ccc(Cl)cc3)c(=O)n2[nH]1	2.63
Cc1cccc(N2C(=O)N3[C@H](c4ccc(F)cc4)[C@@H]4C(=O)N(C5CCCCC5)C(=O)[C@@H]4[C@]3(Cc3ccc(Cl)cc3)C2=O)c1	8.87
Cc1cc(C)n(CCCNC(=O)c2ccc(C)o2)n1	-1.36
CC1(C)C([N+](=O)[O-])C(c2ccc(F)cc2)NC(c2ccc(F)cc2)C1[N+](=O)[O-] (stereo not given)	6.17
C=CCOC(=O)C1=C[C@@H](c2coc3ccccc3c2=O)C[C@@H](OCc2ccc(CO)cc2)O1	-1.44
COC(=O)CCSCC(=O)N1N=C(c2ccc(OC)cc2)CC1c1cccc(OC)c1OC (stereo not given)	-2.08

SMILES	activity (protection) [%]
O=C(CNC(=O)c1ccc(Br)o1)NNC(=O)c1ccccc1	-0.857
CCC1(CC)NC(=O)N(CC(=O)OCC(=O)c2cc(C)c(C)cc2C)C1=O	-0.796
COc1ccccc1N=Nc1c(C)[nH]n(-c2ccccc2)c1=O	4.55
Cc1[nH]c(=O)[nH]c(=O)c1S(=O)(=O)N1CCCc2ccccc21	-1.05
O=S(=O)(/N=C(/c1ccccc1)N1CCOCC1)c1ccc(F)cc1F	0.385
Cc1ccccc1O	-0.342
CCC(=O)N(Cc1cc2ccc(C)cc2[nH]c1=O)c1ccccc1OC	-0.972
COc1cc(CN2CCN(c3ncccn3)CC2)cc(OC)c1	-0.252
O=C(Nc1ccnn1C1CCN(CCCC2CCCC2)CC1)c1ccccc1	-2.33
CC(Sc1nnc2ccccn12)C(=O)NCc1ccc2c(c1)OCO2 (stereo not given)	0.198
O=C1NC(CCc2ccccc2)C(=O)N1Cc1ccccc1Cl (stereo not given)	4.02
Cc1nc([N+](=O)[O-])cn1CCCCN1C(=O)c2ccccc2C1=O	-0.525
OCC[C@@H]1C[C@H](O)[C@@H](O)[C@]2(OCCc3ccccc32)O1	-0.757
CCCCCN(C(=O)CCC(=O)OCCOc1cccc(Cl)c1)c1c(N)n(CCCC)c(=O)[nH]c1=O	-0.186
Cc1ccsc1/C=C(\C#N)C(=O)NC1CCS(=O)(=O)C1 (stereo not given)	-0.97
Cn1nc(C(C)(C)C)c([N+](=O)[O-])c1C(=O)N1CCOCC1	-0.505
Cc1cnc(C(=O)OCC(=O)Nc2ccc3c(c2)OCCO3)cn1	0.158
Cc1ccc(NC(=O)C(C)S)cc1 (stereo not given)	-2.35
COc1ccc(-c2sc3ccccc3c2C#CCO)cc1	-1.9
Cc1ccc(/C=N/NC(=O)c2ccc3nc[nH]c3c2)s1	-2
